Measured values as given in PubChem BioAssay (NCATS).
Records with an inconclusive call do not appear. Where a call stands in place of a potency, no number is given. The source made the active and inactive calls. Unless noted, the call rests on the fitted dose curve.

test system: not listed separately; assay: qHTS Assay for Identification of Small Molecule Inducers of Hypoxia Response (AID 2120; active means well fitted curve in the direction sought with a large enough effect in the signal ratio, with a control signal flat, not every such curve was filed as active; the % refers to the signal ratio); conditions: hypoxia response reporter cells, beta-lactamase ratio readout; series mostly up to 104 µM
How it was run: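 HRE-beta-lactamase reporter in CellSensor HRE-bla ME-180 cells, 2500 cells/well in Opti-MEM with 0.5% dialyzed FBS; compounds tested as titration series, 17 h at 37 degrees C. CCF4 substrate 2.5 h at room temperature; AC50 from 460/530 nm ratio.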

Row | SMILES | outcome
1 | CC(C)N(C)C | inactive
2 | CC#N | inactive
3 | O=Cc1c(Cl)cccc1Cl | inactive
4 | Nc1nc2ccccc2[nH]1 | inactive
5 | C=C(C)OC(C)=O | inactive
6 | CCOCCOCC | inactive
7 | CNc1ccc([N+](=O)[O-])cc1 | inactive
8 | O=P(O)(OCc1ccccc1)OCc1ccccc1 | inactive
9 | C=C(C)C1CC=C(C)C(OC(C)=O)C1 (configuration not stated) | inactive
10 | Oc1c(Cl)ccc(Cl)c1Cl | inactive
11 | C=C(C)C(=O)OCCCCCC | inactive
12 | Cc1ccc2ccccc2c1[N+](=O)[O-] | inactive
13 | Cc1cscn1 | inactive
14 | CCOC(=O)OCC | inactive
15 | C=CCCCCCC | inactive
16 | C=C(C)C(=O)OCC(C)C | inactive
17 | O=Cc1ccc(C(=O)O)cc1 | inactive
18 | COc1ccc(N=[N+]([O-])c2ccc(OC)cc2)cc1 | inactive
19 | CC(C)=CCl | inactive
20 | Cc1ccc(CO)cc1 | inactive

Row | SMILES | outcome
21 | COc1cccc2sc(N)nc12 | inactive
22 | CCCCCCCCC/C=C/CC1CC(=O)OC1=O (configuration not stated) | inactive
23 | NC(=O)NC(N)=O | inactive
24 | CN(C)CCCNCCCN | inactive
25 | Cc1ccc2ncccc2c1 | inactive
26 | Cc1cccc(C)c1 | inactive
27 | O=C(O)c1cc(Cl)cc(Cl)c1 | inactive
28 | CC(CCl)OC(C)CCl (configuration not stated) | inactive
29 | CCCCC(CC)COC(=O)CCCCC(=O)OCC(CC)CCCC (configuration not stated) | inactive
30 | CCCCN(CCO)CCCC | inactive
31 | Nc1cc(Cl)c(N)c(Cl)c1 | inactive
32 | CC(C)(c1cc(Br)c(OCC(Br)CBr)c(Br)c1)c1cc(Br)c(OCC(Br)CBr)c(Br)c1 (configuration not stated) | inactive
33 | C=Cc1ccccc1C=C | inactive
34 | C/C=C1\CC2C=CC1C2 (configuration not stated) | inactive
35 | CNC(=O)c1ccccc1 | inactive
36 | C/C=C(/C)C#N | inactive
37 | O=c1[nH][nH]c(=O)c2cc([N+](=O)[O-])ccc12 | inactive
38 | CC(C)CO | inactive
39 | Cc1ccc(C#N)cc1 | inactive

target: Estrogen receptor (Homo sapiens) (UniProt P03372); assay: qHTS assay for small molecule antagonists of estrogen receptor alpha signaling (AID 588513; active means well fitted curve in the direction sought with a large enough effect in the signal ratio, with a control signal flat, not every such curve was filed as active; the % refers to the signal ratio); conditions: ER-alpha-UAS-bla HEK293, beta-lactamase ratio, antagonist mode; series mostly up to 76.9 µM
How it was run: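 Beta-lactamase reporter, antagonist mode, HEK 293 GripTite cells; 0.5nM E2 stimulus, 18 h, 37 C; CCF4 dye 2 h RT; fluorescence. IC50 and efficacy from Hill fits, normalized to E2 and DMSO.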

Estrogen receptor (Homo sapiens), sequence (P03372 whole entry, looked up): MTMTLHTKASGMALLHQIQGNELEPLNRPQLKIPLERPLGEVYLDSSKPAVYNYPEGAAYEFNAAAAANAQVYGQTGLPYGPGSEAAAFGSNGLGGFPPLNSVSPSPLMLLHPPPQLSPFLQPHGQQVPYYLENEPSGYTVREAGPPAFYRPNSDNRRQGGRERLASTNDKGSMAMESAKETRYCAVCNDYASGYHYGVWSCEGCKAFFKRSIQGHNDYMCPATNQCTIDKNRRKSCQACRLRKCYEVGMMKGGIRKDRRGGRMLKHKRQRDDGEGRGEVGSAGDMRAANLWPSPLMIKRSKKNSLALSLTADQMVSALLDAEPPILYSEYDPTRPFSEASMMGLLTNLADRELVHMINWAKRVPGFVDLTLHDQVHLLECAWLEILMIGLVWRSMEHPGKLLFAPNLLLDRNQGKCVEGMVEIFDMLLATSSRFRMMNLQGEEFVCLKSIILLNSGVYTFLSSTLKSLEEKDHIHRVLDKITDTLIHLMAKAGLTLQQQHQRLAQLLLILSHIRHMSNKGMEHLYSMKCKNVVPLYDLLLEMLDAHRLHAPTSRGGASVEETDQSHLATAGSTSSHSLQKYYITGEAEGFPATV

Row | SMILES | outcome
40 | CC(C)N(C)C | inactive
41 | CC#N | inactive
42 | O=Cc1c(Cl)cccc1Cl | inactive
43 | Nc1nc2ccccc2[nH]1 | inactive
44 | C=C(C)OC(C)=O | inactive
45 | CCOCCOCC | inactive
46 | CNc1ccc([N+](=O)[O-])cc1 | inactive
47 | O=P(O)(OCc1ccccc1)OCc1ccccc1 | inactive
48 | C=C(C)C1CC=C(C)C(OC(C)=O)C1 (configuration not stated) | inactive
49 | Oc1c(Cl)ccc(Cl)c1Cl | inactive
50 | C=C(C)C(=O)OCCCCCC | inactive
51 | Cc1ccc2ccccc2c1[N+](=O)[O-] | inactive
52 | Cc1cscn1 | inactive
53 | CCOC(=O)OCC | inactive
54 | C=CCCCCCC | inactive
55 | C=C(C)C(=O)OCC(C)C | inactive
56 | O=Cc1ccc(C(=O)O)cc1 | inactive
57 | COc1ccc(N=[N+]([O-])c2ccc(OC)cc2)cc1 | inactive
58 | CC(C)=CCl | inactive
59 | Cc1ccc(CO)cc1 | inactive

Row | SMILES | outcome
60 | COc1cccc2sc(N)nc12 | inactive
61 | CCCCCCCCC/C=C/CC1CC(=O)OC1=O (configuration not stated) | inactive
62 | NC(=O)NC(N)=O | inactive
63 | CN(C)CCCNCCCN | inactive
64 | Cc1ccc2ncccc2c1 | inactive
65 | Cc1cccc(C)c1 | inactive
66 | O=C(O)c1cc(Cl)cc(Cl)c1 | inactive
67 | CC(CCl)OC(C)CCl (configuration not stated) | inactive
68 | CCCCC(CC)COC(=O)CCCCC(=O)OCC(CC)CCCC (configuration not stated) | inactive
69 | CCCCN(CCO)CCCC | inactive
70 | Nc1cc(Cl)c(N)c(Cl)c1 | inactive
71 | CC(C)(c1cc(Br)c(OCC(Br)CBr)c(Br)c1)c1cc(Br)c(OCC(Br)CBr)c(Br)c1 (configuration not stated) | inactive
72 | C=Cc1ccccc1C=C | inactive
73 | C/C=C1\CC2C=CC1C2 (configuration not stated) | inactive
74 | CNC(=O)c1ccccc1 | inactive
75 | C/C=C(/C)C#N | inactive
76 | O=c1[nH][nH]c(=O)c2cc([N+](=O)[O-])ccc12 | inactive
77 | CC(C)CO | inactive
78 | Cc1ccc(C#N)cc1 | inactive

target: Estrogen receptor (Homo sapiens) (UniProt P03372); assay: qHTS assay for small molecule agonists of estrogen receptor alpha signaling (AID 588514); conditions: ER-alpha-UAS-bla HEK293, beta-lactamase ratio, 18 h; series mostly up to 76.8 µM; further: nearly all actives have a fitted effect of over 70% in size; further: potency means the concentration at half of the fitted maximal effect
How it was run: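 ER-alpha-UAS-bla GripTite HEK 293 cells in medium with 2% charcoal/dextran-treated FBS were treated with compound titrations at 37 C for 18 hrs; beta-lactamase reporter read by CCF4 fluorescence after 2 hrs at RT.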

Row | SMILES | Potency
79 | CC(C)N(C)C | inactive
80 | CC#N | inactive
81 | O=Cc1c(Cl)cccc1Cl | inactive
82 | Nc1nc2ccccc2[nH]1 | inactive
83 | C=C(C)OC(C)=O | inactive
84 | CCOCCOCC | inactive
85 | CNc1ccc([N+](=O)[O-])cc1 | inactive
86 | O=P(O)(OCc1ccccc1)OCc1ccccc1 | inactive
87 | C=C(C)C1CC=C(C)C(OC(C)=O)C1 (configuration not stated) | inactive
88 | Oc1c(Cl)ccc(Cl)c1Cl | inactive
89 | C=C(C)C(=O)OCCCCCC | inactive
90 | Cc1ccc2ccccc2c1[N+](=O)[O-] | inactive
91 | Cc1cscn1 | inactive
92 | CCOC(=O)OCC | inactive
93 | C=CCCCCCC | 12.6 µM (active)
94 | C=C(C)C(=O)OCC(C)C | inactive
95 | O=Cc1ccc(C(=O)O)cc1 | inactive
96 | COc1ccc(N=[N+]([O-])c2ccc(OC)cc2)cc1 | inactive
97 | CC(C)=CCl | inactive
98 | Cc1ccc(CO)cc1 | inactive

Row | SMILES | Potency
99 | COc1cccc2sc(N)nc12 | inactive
100 | CCCCCCCCC/C=C/CC1CC(=O)OC1=O (configuration not stated) | inactive
101 | NC(=O)NC(N)=O | inactive
102 | CN(C)CCCNCCCN | inactive
103 | Cc1ccc2ncccc2c1 | inactive
104 | Cc1cccc(C)c1 | inactive
105 | O=C(O)c1cc(Cl)cc(Cl)c1 | inactive
106 | CC(CCl)OC(C)CCl (configuration not stated) | inactive
107 | CCCCC(CC)COC(=O)CCCCC(=O)OCC(CC)CCCC (configuration not stated) | inactive
108 | CCCCN(CCO)CCCC | inactive
109 | Nc1cc(Cl)c(N)c(Cl)c1 | inactive
110 | CC(C)(c1cc(Br)c(OCC(Br)CBr)c(Br)c1)c1cc(Br)c(OCC(Br)CBr)c(Br)c1 (configuration not stated) | inactive
111 | C=Cc1ccccc1C=C | inactive
112 | C/C=C1\CC2C=CC1C2 (configuration not stated) | inactive
113 | CNC(=O)c1ccccc1 | inactive
114 | C/C=C(/C)C#N | inactive
115 | O=c1[nH][nH]c(=O)c2cc([N+](=O)[O-])ccc12 | inactive
116 | CC(C)CO | inactive
117 | Cc1ccc(C#N)cc1 | inactive
